Assay results: the supplement of paper PMC6555819

What was measured:
Test in all cases: PBM binding z-score (relative to random genomic background probes); higher = stronger binding; sequences stand for … in GC…GCGATTGACAGCGTAGAATGAAGG
[1] = tested on: FXR:RXRa (NR concentration 270 nM, RXRa partner concentration 90 nM)
Summary of the method: (§1)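 Custom Agilent 4×180K protein-binding microarrays carried double-stranded probes. Their 34-nt variable regions held direct-repeat seeds, single-nucleotide variants, half-site ablations and random human genomic background sequences. Arrays were incubated 1 h with ligand-free nuclear receptor dimers in PBS pH 7.4, 2% milk, 0.02% Triton X-100, 1 mM DTT, 0.2 mg/mL BSA and 0.4 mg/ml salmon testes DNA. Antibodies against each partner (one per run) detected binding, and scanned fluorescence was regression-normalized. Binding z-scores use random background probes as reference.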

[2] = tested on: LXRa:RXRa (NR concentration 270 nM, RXRa partner concentration 90 nM)
Summary of the method: as §1

[3] = tested on: LXRa homodimer (NR concentration 270 nM)
Summary of the method: as §1

[4] = tested on: LXRb:RXRa (NR concentration 270 nM, RXRa partner concentration 90 nM)
Summary of the method: as §1

[5] = tested on: LXRb homodimer (NR concentration 270 nM)
Summary of the method: as §1

[6] = tested on: PPARa:RXRa (NR concentration 270 nM, RXRa partner concentration 90 nM)
Summary of the method: as §1

[7] = tested on: PPARg:RXRa (NR concentration 180 nM, RXRa partner concentration 90 nM)
Summary of the method: as §1

[8] = tested on: PPARg:RXRa 270nM:90nM, anti-RXR (NR concentration 270 nM, RXRa partner concentration 90 nM)
Summary of the method: as §1

[9] = tested on: PPARg:RXRa 30nM:10nM, anti-RXR (NR concentration 30 nM, RXRa partner concentration 10 nM)
Summary of the method: as §1

[10] = tested on: PPARg:RXRa 90nM:30nM, anti-RXR (NR concentration 90 nM, RXRa partner concentration 30 nM)
Summary of the method: as §1

[11] = tested on: PPARg:RXRa DBDmut IVT, anti-RXR (DBD mutation: RXRa K156A/R161A, NR concentration 270 nM, RXRa partner concentration 90 nM)
Summary of the method: as §1

[12] = tested on: PPARg:RXRa IVT, anti-PPARg (NR concentration 270 nM, RXRa partner concentration 90 nM)
Summary of the method: as §1

[13] = tested on: PPARg DBDmut:RXRa IVT, anti-PPARg (DBD mutation: PPARg1 K132A/R137A, NR concentration 270 nM, RXRa partner concentration 90 nM)
Summary of the method: as §1

[14] = tested on: PPARg DBDmut IVT, anti-PPARg (DBD mutation: PPARg1 K132A/R137A, NR concentration 270 nM)
Summary of the method: as §1

[15] = tested on: PPARg homodimer (NR concentration 180 nM)
Summary of the method: as §1

[16] = tested on: PXR:RXRa (NR concentration 270 nM, RXRa partner concentration 90 nM)
Summary of the method: as §1

[17] = tested on: PXR homodimer (NR concentration 270 nM)
Summary of the method: as §1

[18] = tested on: RARa:RXR (NR concentration 270 nM, RXRa partner concentration 90 nM)
Summary of the method: as §1

[19] = tested on: RARa homodimer (NR concentration 270 nM)
Summary of the method: as §1

[20] = tested on: RARb:RXRa (NR concentration 270 nM, RXRa partner concentration 90 nM)
Summary of the method: as §1

## GGAACGAGGGCAAAGTTGATCGCATCTGTCGACG
[1]
  PBM binding z-score: 1.11
[2]
  PBM binding z-score: 0.829
[3]
  PBM binding z-score: -0.561
[4]
  PBM binding z-score: 0.545
[5]
  PBM binding z-score: -0.311
[6]
  PBM binding z-score: 3.82
[7]
  PBM binding z-score: 6.68
[8]
  PBM binding z-score: 6.95
[9]
  PBM binding z-score: 5.94
[10]
  PBM binding z-score: 7.29
[11]
  PBM binding z-score: 3.98
[12]
  PBM binding z-score: 4.13
[13]
  PBM binding z-score: -0.0459
[14]
  PBM binding z-score: -0.518
[15]
  PBM binding z-score: 0.458
[16]
  PBM binding z-score: 0.924
[17]
  PBM binding z-score: 0.152
[18]
  PBM binding z-score: 1.42
[19]
  PBM binding z-score: -0.502
[20]
  PBM binding z-score: 2.32

## GATACAGGGTCAAGACCAGAGTACGCGTATTGAT
[1]
  PBM binding z-score: 6.27
[2]
  PBM binding z-score: 3.79
[3]
  PBM binding z-score: 0.0908
[4]
  PBM binding z-score: 3.63
[5]
  PBM binding z-score: 0.0748
[6]
  PBM binding z-score: 5.37
[7]
  PBM binding z-score: 5.25
[8]
  PBM binding z-score: 4.91
[9]
  PBM binding z-score: 1.75
[10]
  PBM binding z-score: 3.56
[11]
  PBM binding z-score: 1.96
[12]
  PBM binding z-score: 3.52
[13]
  PBM binding z-score: 1.38
[14]
  PBM binding z-score: 0.619
[15]
  PBM binding z-score: 1.49
[16]
  PBM binding z-score: 3.34
[17]
  PBM binding z-score: 0.195
[18]
  PBM binding z-score: 3.93
[19]
  PBM binding z-score: 0.851
[20]
  PBM binding z-score: 4.28

## GCATATAGGTAATACAAGGTGAAAGTTCGATTGT
[1]
  PBM binding z-score: 1.05
[2]
  PBM binding z-score: 2.54
[3]
  PBM binding z-score: 0.814
[4]
  PBM binding z-score: 1.37
[5]
  PBM binding z-score: -0.201
[6]
  PBM binding z-score: 2.67
[7]
  PBM binding z-score: 3.47
[8]
  PBM binding z-score: 4.13
[9]
  PBM binding z-score: 2.29
[10]
  PBM binding z-score: 3.58
[11]
  PBM binding z-score: 3.93
[12]
  PBM binding z-score: 3.61
[13]
  PBM binding z-score: 1.22
[14]
  PBM binding z-score: 1.17
[15]
  PBM binding z-score: 1.2
[16]
  PBM binding z-score: 1.86
[17]
  PBM binding z-score: 0.639
[18]
  PBM binding z-score: 2.6
[19]
  PBM binding z-score: 1.1
[20]
  PBM binding z-score: 0.778

## TCTTGTAGGTCAAGCAGGTTAAGAAAGCCTGAGT
[1]
  PBM binding z-score: 5.29
[2]
  PBM binding z-score: 4.34
[3]
  PBM binding z-score: 1.19
[4]
  PBM binding z-score: 3.44
[5]
  PBM binding z-score: 0.725
[6]
  PBM binding z-score: 5.22
[7]
  PBM binding z-score: 7.42
[8]
  PBM binding z-score: 6.59
[9]
  PBM binding z-score: 4.79
[10]
  PBM binding z-score: 6.42
[11]
  PBM binding z-score: 7.24
[12]
  PBM binding z-score: 8.12
[13]
  PBM binding z-score: 1.76
[14]
  PBM binding z-score: 1.83
[15]
  PBM binding z-score: 1.66
[16]
  PBM binding z-score: 3.63
[17]
  PBM binding z-score: 0.673
[18]
  PBM binding z-score: 3.68
[19]
  PBM binding z-score: 0.596
[20]
  PBM binding z-score: 4.34

## ATGTGTAGGTTAGCTGGGGTCATTCAGACTAGGC
[1]
  PBM binding z-score: 4.6
[2]
  PBM binding z-score: 5.92
[3]
  PBM binding z-score: 2.89
[4]
  PBM binding z-score: 4.92
[5]
  PBM binding z-score: 2.24
[6]
  PBM binding z-score: 4.77
[7]
  PBM binding z-score: 2.38
[8]
  PBM binding z-score: 3.24
[9]
  PBM binding z-score: 1.16
[10]
  PBM binding z-score: 2.54
[11]
  PBM binding z-score: 2.74
[12]
  PBM binding z-score: 3.09
[13]
  PBM binding z-score: 1.93
[14]
  PBM binding z-score: 2.25
[15]
  PBM binding z-score: 3.23
[16]
  PBM binding z-score: 6.41
[17]
  PBM binding z-score: 5.39
[18]
  PBM binding z-score: 6.36
[19]
  PBM binding z-score: 2.17
[20]
  PBM binding z-score: 3.25

## CAAACTAGGTCACGAAAGGTCAATGTCGAATGAC
[1]
  PBM binding z-score: 7.08
[2]
  PBM binding z-score: 7.86
[3]
  PBM binding z-score: 6.57
[4]
  PBM binding z-score: 7.03
[5]
  PBM binding z-score: 1.87
[6]
  PBM binding z-score: 6.73
[7]
  PBM binding z-score: 10.3
[8]
  PBM binding z-score: 8.29
[9]
  PBM binding z-score: 6.83
[10]
  PBM binding z-score: 8.33
[11]
  PBM binding z-score: 8.46
[12]
  PBM binding z-score: 9.35
[13]
  PBM binding z-score: 5.05
[14]
  PBM binding z-score: 3.62
[15]
  PBM binding z-score: 4.79
[16]
  PBM binding z-score: 6.78
[17]
  PBM binding z-score: 1.92
[18]
  PBM binding z-score: 7.1
[19]
  PBM binding z-score: 1.91
[20]
  PBM binding z-score: 5.86

## CCTGCTAGGTCCTGGTCAGCTAATCTACAGTATG
[1]
  PBM binding z-score: -0.334
[2]
  PBM binding z-score: -0.452
[3]
  PBM binding z-score: -0.575
[4]
  PBM binding z-score: -0.318
[5]
  PBM binding z-score: -1.07
[6]
  PBM binding z-score: -0.283
[7]
  PBM binding z-score: -0.294
[8]
  PBM binding z-score: -0.442
[9]
  PBM binding z-score: -0.574
[10]
  PBM binding z-score: -0.403
[11]
  PBM binding z-score: 0.239
[12]
  PBM binding z-score: -0.294
[13]
  PBM binding z-score: -1.02
[14]
  PBM binding z-score: -0.479
[15]
  PBM binding z-score: -0.652
[16]
  PBM binding z-score: -0.461
[17]
  PBM binding z-score: -0.864
[18]
  PBM binding z-score: -0.0873
[19]
  PBM binding z-score: -0.971
[20]
  PBM binding z-score: 0.56
